# According to PubChem BioAssay AID1159577 (Broad Institute, 2015):
# Among all 1,300 compounds or so, about 240 (18%) were called active. Roughly 8% stayed inconclusive and do not appear here. No rule for the calls is given here. A selection follows. Entries that show only a call come without a potency. Potency and affinity values are given separately.
# Experiment: toxicity to human hepatoma HepG2 cells – cell-based, cherry-picked samples, cytotoxicity control, dose response (AID 1159577)
# Details: HepG2 cytotoxicity counterscreen, plate reader; series mostly up to 19.5 µM
row,SMILES,outcome
1,CO[C@@H]1CN(C)C(=O)c2cc(NC(=O)C3CC3)ccc2OC[C@H](C)N(CC2CCCC2)C[C@H]1C,inactive
2,CC(C)CNC[C@@H]1[C@@H](c2ccccc2)[C@@H](CO)N1Cc1ccc(F)cc1,inactive
3,CCc1sc(N2[C@@H](C#N)[C@@H](c3ccccc3-c3ccccc3)[C@@H]2CO)nc1C,inactive
4,CN1c2ccc(C#Cc3cccnc3)cc2[C@@H]2[C@@H](CCN2C(=O)C2CCC2)[C@@H]1CO,inactive
5,CNC[C@@H]1Oc2cc(C#Cc3cccnc3)ccc2S(=O)(=O)N([C@H](C)CO)C[C@H]1C,inactive
6,COc1cc(CN2CC3(CCN(C(=O)c4cccnc4)CC3)c3c([nH]c4cc(OC)ccc34)[C@@H]2CO)cc(OC)c1,inactive
7,COc1ccccc1S(=O)(=O)N(C)C[C@H]1OCc2ccccc2-c2c(n(C)c3ccccc23)C(=O)N([C@@H](C)CO)C[C@@H]1C,inactive
8,C[C@H](CO)N1C[C@H](C)[C@@H](CN(C)Cc2cccc(C(=O)Nc3ccccc3N)c2)OCc2ccccc2-c2c(n(C)c3ccccc23)C1=O,inactive
9,COc1ccccc1S(=O)(=O)N(C)C[C@@H]1OCc2ccccc2-c2c(n(C)c3ccccc23)C(=O)N([C@@H](C)CO)C[C@@H]1C,inactive
10,C[C@@H]1CN([C@H](C)CO)C(=O)c2c(c3ccccc3n2C)-c2ccccc2CO[C@@H]1CN(C)Cc1cccc(F)c1,inactive
11,C[C@H](CO)N1C[C@H](C)[C@@H](CN(C)S(=O)(=O)c2cccc(F)c2)OCc2ccccc2-c2c(n(C)c3ccccc23)C1=O,inactive
12,COc1cccc(CN(C)C[C@H]2OCc3ccccc3-c3c(n(C)c4ccccc34)C(=O)N([C@H](C)CO)C[C@@H]2C)c1,inactive
13,C[C@H](CO)N1C[C@H](C)[C@@H](CN(C)Cc2ccc(Oc3ccccc3)cc2)OCc2ccccc2-c2c(n(C)c3ccccc23)C1=O,inactive
14,C[C@H]1CN([C@@H](C)CO)C(=O)c2c(c3ccccc3n2C)-c2ccccc2CO[C@@H]1CN(C)Cc1cccc(O)c1,inactive
15,C[C@H]1CN([C@@H](C)CO)C(=O)c2c(c3ccccc3n2C)-c2ccccc2CO[C@H]1CN(C)C(=O)Nc1ccc(-c2ccccc2)cc1,inactive
16,C[C@H](CO)N1C[C@H](C)[C@H](CN(C)S(=O)(=O)c2ccc(Cl)cc2)OCc2ccccc2-c2c(n(C)c3ccccc23)C1=O,inactive
17,Cc1ccc(S(=O)(=O)N(C)C[C@H]2OCc3ccccc3-c3c(n(C)c4ccccc34)C(=O)N([C@H](C)CO)C[C@@H]2C)cc1,inactive
18,O=C(C[C@H]1C[C@H]2c3cc(NC(=O)Cc4ccncc4)ccc3O[C@H]2[C@H](CO)O1)NCc1ccccc1,inactive
